KinaseGlo FLuc: Kinase-Glo luciferase inhibition (counter-screen); Potency, µM (highest dose often 38.3 µM), actives largely listed as inhibitors; Q27757; hit rate 0.28% among 200,000; Kinase-Glo luciferase, ATP luminescence, 8 min; AID 1379; further: nearly all actives have a fitted effect of over 60% in size
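Substrate mix (final 50 mM imidazole pH 7.2, 50 mM KCl, 7 mM MgCl2, 10 uM ATP, 0.01% Tween 20, 0.05% BSA) plus pin-tool compound, then Kinase-Glo detection mix; 8 min ambient, luminescence read.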
Rab9 prom act: Rab9 promoter activation | Potency, µM (series often up to 9.22 µM), most hits filed as activators | hit rate 2.8% among 320,000 | Huh7 Rab9 promoter-luciferase reporter, luminescence, 24 h | AID 485297; further: nearly all actives have a fitted effect of over 60% in size
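Rab9 promoter-driven luciferase in stably transfected Huh7 cells; 1500 cells/well rested 2 h, exposed to compound in DMSO for 24 h at 37 °C, 5% CO2. Luminescence read 10 min after adding luciferase reagent at ambient temperature.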
FLuc modulator: counter-screen for miR-21 project: firefly luciferase inhibitors or activators; P08659; purified FLuc, Km substrates, luminescence inhibition; Potency, µM (titrated, usually from 57.5 µM), hits mostly inhibitors; hit rate 6.9% among 360,000; AID 588342; further: nearly all actives have a fitted effect of over 55% in size
Target sequence (P08659 whole entry, looked up): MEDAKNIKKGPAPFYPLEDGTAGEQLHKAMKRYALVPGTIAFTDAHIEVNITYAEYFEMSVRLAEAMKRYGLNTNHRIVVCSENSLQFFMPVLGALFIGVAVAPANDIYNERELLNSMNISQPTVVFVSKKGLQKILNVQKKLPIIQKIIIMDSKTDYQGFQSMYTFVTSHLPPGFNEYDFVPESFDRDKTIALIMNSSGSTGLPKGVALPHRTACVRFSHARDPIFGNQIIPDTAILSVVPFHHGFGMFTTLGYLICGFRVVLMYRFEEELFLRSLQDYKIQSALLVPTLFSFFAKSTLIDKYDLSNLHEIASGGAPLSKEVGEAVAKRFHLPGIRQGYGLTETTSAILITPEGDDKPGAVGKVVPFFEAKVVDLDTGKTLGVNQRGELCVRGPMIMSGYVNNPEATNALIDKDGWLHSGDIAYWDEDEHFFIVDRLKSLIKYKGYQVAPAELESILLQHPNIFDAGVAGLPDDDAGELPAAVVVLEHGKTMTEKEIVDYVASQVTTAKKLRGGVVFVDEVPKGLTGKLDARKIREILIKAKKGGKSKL
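Biochemical qHTS of compounds, final roughly 60 µM downward over six points, against 10 nM purified firefly luciferase using Km concentrations of substrates (10 uM D-luciferin, 10 uM ATP) in Tris acetate pH 7.5 buffer; luminescence output.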
ELG1 genotoxic: induces genotoxicity in HEK293T cells with luciferase-tagged ELG1; Potency, µM (highest dose often 46 µM), usual class: activators; AID 504466; HEK293T ELG1-luciferase reporter, luminescence, 16 h; hit rate 1.3% among 330,000; further: nearly all actives have a fitted effect of over 60% in size
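Screening used a luciferase reporter fused to human ELG1 in HEK293T cells. Luminescence was read on a CCD plate imager after 16 hr exposure and 30 min ONE-Glo incubation.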
NPC1 prom act: activates the NPC1 promoter; Potency, µM (highest dose often 9.22 µM), usual class: activators; Huh7 NPC1 promoter luciferase reporter, 24 h; hit rate 2.4% among 320,000; further: nearly all actives have a fitted effect of over 60% in size
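Quantitative HTS used a cell-based reporter: Huh7 cells stably bearing the NPC1 promoter upstream of luciferase were treated with compounds for 24 h, and promoter activation was read as luminescence.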
SMN2 splice enh: enhancers of SMN2 splice variant expression | HEK293 SMN2-luciferase splicing reporter, luminescence, 30-36 h | Potency, µM (doses to about 46.1 µM), actives largely listed as activators | hit rate 2.8% among 210,000; further: nearly all actives have a fitted effect of over 55% in size
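HEK293 cells carry an SMN2 minigene-luciferase reporter in which exon 7 inclusion puts luciferase in frame. Cells were seeded at 2000 cells/well, attached for 10-12 hours, then exposed to compounds for 30-36 hours at 37C before ONE-Glo luminescence.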
Numbers stand for hits; 0 = inactive; ? = inconclusive; - = no result shown; [ ] = another dose, or the depositor's remark. Sampled rows, rich in hits. Any-hit rate of the full collection: about 7.5%. The call rests on the fitted dose curve; in most records, active means well fitted curve in the direction sought with a large enough effect; inconclusive means small, poorly fitted or top-dose-only effect, or another doubt; inactive means no such curve, though single readings can be large; an effect the other way counts as inactive or inconclusive.

SMILES	KinaseGlo FLuc	Rab9 prom act	FLuc modulator	ELG1 genotoxic	NPC1 prom act	SMN2 splice enh
CCOc1ccc(C(=O)Nc2ccccc2C(=O)O)cc1	0	1µM	0.95µM	?	0.63µM	8.9µM
C=CCN1C(=O)S/C(=C/c2ccsc2)C1=O	0	0	19µM	?	0	0
Cc1cc(/C=N\O)c(C)n1-c1ccncc1	0	0	0	0	0	0
CCC(=O)/C=C1/Sc2ccc(OC)cc2N1CCO	0	0	0	0	0	-
Cc1cc2nc(-c3cccnc3SCC(=O)NC3CC3)[nH]c2cc1C	?	?	2.69µM	?	?	15.8µM
CCOc1ccc(CCNC(=O)c2cc(=O)[nH]c3ccc(S(=O)(=O)N4CCCCC4)cc23)cc1OCC	-	-	0	-	-	-
CCOc1ccc(NC(=O)Cc2ccccc2)c([N+](=O)[O-])c1	0	0	0	0	0	0
CC(CNC(=O)C1CCN(S(=O)(=O)c2ccc3c(ccn3C)c2)CC1)c1ccccc1 (stereo unspecified)	-	-	0	-	-	-
O=C(NCCC1=CCCCC1)c1cnccn1	0	3.2µM	?	15µM	?	11µM
COc1ccccc1CC(=O)Nc1ccc2nc(C)sc2c1	-	0	17µM	?	0	-
Cc1sc2nc3ccc(NCc4ccco4)nn3c(=O)c2c1C	0	0	0	0	0	0
CN1C(=O)/C(=C/c2ccc(OC(=O)c3ccco3)cc2)SC1=S	-	0	0	0	0	-
O=C(O)CCn1nnc2ccccc21	-	0	0	0	0	-
C/C(CC(=O)Nc1ccccc1-c1ccccc1)=N\NC(=O)COc1ccc(C)cc1Br	0	0	0	23.1µM	0	0
c1ccc2nc(-c3ccc(-n4ccnc4)cc3)ccc2c1	-	0.631µM	3.38µM	2.59µM	1µM	-
CC(C)(C)NC(=O)c1ccccc1NC(=O)c1ccc2c(c1)OCO2	0	0	0	0	0	0
COCCCNS(=O)(=O)c1ccc(N2CCCCS2(=O)=O)cc1	-	-	0	-	-	-
CCOc1ccc(Br)cc1CNCCSc1nnnn1-c1ccccc1	-	-	0	-	-	-
CCN(CC)CCNC(=O)c1c(C)oc2ncnc(N3CCOCC3)c12	-	-	0	-	-	-
COc1ccc(-c2nc(C)c(CCNC(=O)C(=O)Nc3cc(C)cc(C)c3)s2)cc1OC	-	-	0	-	-	-
O=C(N/N=C/c1ccc2ncccc2c1)c1cccc([N+](=O)[O-])c1	-	0	3.4µM	0	0	-
C/C(=N\NC(=O)c1ccncc1)c1cccs1	0	0	0	?	0	-
Cc1c(CC(=O)NCC(=O)O)c(=O)oc2cc3occ(-c4ccccc4)c3cc12	-	0	24µM	0	0	-
CC(=O)Nc1ccc2nc(-c3ccccc3)cn2c1	0	1.1µM	2.1µM	5.8µM	1µM	2.5µM
CN(Cc1ccccc1)S(=O)(=O)c1ccc2[nH]c3c(c2c1)CCCCC3	-	-	0	-	-	-
SMILES	KinaseGlo FLuc	Rab9 prom act	FLuc modulator	ELG1 genotoxic	NPC1 prom act	SMN2 splice enh
Cc1nc2ccccc2n1CCCOc1ccccc1	0	0	11µM	0	0	0
O[C@@H](c1cc(-c2ccccc2)nc2c1ccc1ccccc12)C1CCCCN1 (stereo partly specified)	0[7.66 µM]	-	-	-	-	0[9.22 µM]
CC(C)C(=O)Nc1ccc(Nc2ccccc2)cc1	0	0	19µM	0	0	0
Cc1cccc(NC(=O)Cn2c(=O)n(Cc3ccccc3)c(=O)c3sc4ccccc4c32)c1	-	-	0	-	-	0
CCOC(=O)c1sc2nc3c(SCCC#N)cc(C(=O)c4cc(F)ccc4O)cn3c(=O)c2c1C	0	0	0	0	0	0
CC(C)OC(=O)c1cccc(NC(=O)Cn2nnc3sc4c(c3c2=O)CCCC4)c1	-	-	0	-	-	0
COc1ccccc1Nc1ncc(-c2cccs2)s1	0	2.82µM	2.69µM	?	?	22.4µM
Cc1cc(Cl)ccc1OCc1nc(-c2ccc(O)cc2)n[nH]1	0	0	11µM	0	0	0
Nc1c(-c2ccccc2)cnn1-c1cccc([N+](=O)[O-])c1	0	?	15µM	?	?	0
Cc1cccc(Nc2nn3c(=O)c4ccccc4nc3s2)c1	0	?	?	0	4µM	7.9µM
COc1cccc(/C=N/Nc2nc(Nc3ccccc3)nc(-n3nc(C)cc3C)n2)c1O	0	0	6µM	0	0	0
O=C1OC(c2ccc(F)cc2)=C/C1=C\c1ccc([N+](=O)[O-])o1	0	0	0	0	0	0
O=C(O)c1cccc(N/N=C(\N=Nc2ccccc2)c2ccccc2)c1	-	?	17µM	?	?	-
CC(C)c1ccc(Nc2nc(CC(=O)O)cs2)cc1	0	1.4µM	2.1µM	?	1.3µM	-
Cc1cc(C(=O)NCC(=O)OCC(=O)N(C(C)C)C(C)C)ccc1[N+](=O)[O-]	0	0	0	0	0	13µM
COc1ccc(-c2csc(NC(=O)c3cccs3)c2C(=O)O)cc1OC	0	0	23.9µM	0	0	0
N[C@H](CCC(=O)N[C@H](CSN=O)C(=O)NCC(=O)O)C(=O)O	0	-	-	-	-	-
CCCCN(CC)C(=O)CSc1c2c(nc3ccc(Cl)cc13)CCCC2	-	-	0	-	-	0
CCn1c(=O)cc(OCC(=O)N2CCN(c3cccc(Cl)c3)CC2)c2ccccc21	-	-	0	-	-	0
CCOC(=O)c1ccc(-c2ccc3c(c2)CCC3)nc1C	-	1µM	1.5µM	3.7µM	1.6µM	-
CC1=NN(c2ccccc2)C(=O)/C1=C\c1cc(C)n(-c2ccccc2)c1C	0	0	0.54µM	?	0	0
O=C(NCCSCc1c(F)cccc1Cl)c1ccc(CN2CCOCC2)cc1	0	2.5µM	0	0	0	0
Cc1[nH]nc(N=CC2=C(O)CC(C)(C)CC2=O)c1-c1ccccc1	0	0	13.5µM	0	0	0
CC[C@H](C)C(=O)O[C@H]1CCC=C2C=C[C@H](C)[C@H](CC[C@@H]3C[C@@H](O)CC(=O)O3)[C@H]21	0	0	0	0	0	?
Cc1cccc(-c2nc(CCNC(=O)c3ccco3)cs2)c1	-	-	0	-	-	-
SMILES	KinaseGlo FLuc	Rab9 prom act	FLuc modulator	ELG1 genotoxic	NPC1 prom act	SMN2 splice enh
Cc1ncc(CO)c(CNc2ccc(-c3nc4ccccc4[nH]3)cc2)c1O	-	1.6µM	3.4µM	?	1µM	-
O=C(Nc1ccc(F)cc1Cl)C1CCN(c2ncnc3c2nc2n3CCCCC2)CC1	-	-	0	-	-	-
Cc1nn(C)c(C(=O)Nc2ccc(S(=O)(=O)NC34CC5CC(CC(C5)C3)C4)cc2)c1Br	0	1.6µM	0	0	1.4µM	1µM
O=C(Nc1ccc(N2CCOCC2)cc1)c1ccc2nc(-c3ccco3)c(-c3ccco3)nc2c1	0	0	0	0	0	0
COc1ccc(Br)cc1CNC(=O)CN1C(=O)CSc2ccc(S(=O)(=O)N3CCOCC3)cc21	-	-	0	-	-	-
CC1(C)C(=O)C(c2ccccc2)=C2CN3C(=O)N(CCc4ccccc4)C(=O)C3(Cc3ccc(F)cc3)C=C21 (stereo unspecified)	0	-	-	-	-	0
COc1ccc(-c2cn3nc(SCC(=O)Nc4ccc(C)c(Cl)c4)ccc3n2)cc1	-	-	2.7µM	-	-	-
C/C(=N\NC(=O)CCCOc1ccc(Cl)cc1C)c1ccc(C)o1	0	0	0	0	0	0
O=C(CN1CCN(C(=O)c2ccc(-c3nc4ccccc4s3)o2)CC1)Nc1ccccc1Cl	-	0	?	0	0	-

Bioassay records: PubChem BioAssay, National Center for Advancing Translational Sciences (NCATS)
